From PubChem BioAssay (EPA / NIEHS)
Inconclusive results are not listed. The source made the active and inactive calls. The calls were made as follows: active = hit-call score of the fitted dose curve at least 0.9, where 1 is the maximum; inconclusive = response in the unintended direction; inactive = score below 0.9.

molecular target: Cellular tumor antigen p53 (Homo sapiens) (UniProt P04637); experiment: TOX21_p53_BLA_p2_ratio: Tox21 HCT-116 p53 Agonism Beta-lactamase Assay, Ratio, Phase 2 (AID 2283592)
In short: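 Readout: blue/green (460/530 nm) FRET emission ratio after 2 h CCF4-AM loading at room temperature, excitation 405 nm. HCT116 p53 bla cells, 16 h compound exposure at 37C, 5% CO2; agonist direction fitted against DMSO baseline.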

Cellular tumor antigen p53 (Homo sapiens), sequence (P04637 whole entry, looked up): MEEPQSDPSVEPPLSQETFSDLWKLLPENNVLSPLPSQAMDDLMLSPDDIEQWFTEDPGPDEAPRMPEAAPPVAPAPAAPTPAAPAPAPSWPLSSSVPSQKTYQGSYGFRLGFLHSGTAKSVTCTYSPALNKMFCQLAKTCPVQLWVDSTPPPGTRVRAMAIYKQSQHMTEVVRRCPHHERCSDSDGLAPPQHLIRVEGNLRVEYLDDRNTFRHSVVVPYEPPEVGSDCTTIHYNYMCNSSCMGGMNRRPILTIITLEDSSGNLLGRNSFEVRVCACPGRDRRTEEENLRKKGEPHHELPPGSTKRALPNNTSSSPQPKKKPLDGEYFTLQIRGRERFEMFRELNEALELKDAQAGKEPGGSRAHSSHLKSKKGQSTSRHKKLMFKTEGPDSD

Row | SMILES | outcome | AC50
1 | O=C(O)C(Cl)(Cl)Br | inactive | –
2 | CNC(=O)OCC[N+](C)(C)C | inactive | –
3 | Cl/C=C\Cl | inactive | –
4 | COc1ccccc1N1CCNCC1 | inactive | –
5 | NC(=O)CN1CC(O)CC1=O (stereo not drawn) | inactive | –
6 | Cc1ccc(N)cc1C | inactive | –
7 | ClCC(Cl)(Cl)Cl | inactive | –
8 | O=C1CN(O)C(c2ccccc2)=c2cc(Cl)ccc2=N1 | inactive | –
9 | CN(C)CCc1ccc(O)cc1 | inactive | –
10 | CCCCCCCCn1cc[n+](C)c1 | – | 9.49 µM (active) [middle of 4 runs]
11 | C[C@@H](Cc1ccccc1)N(C)C | inactive | –
12 | CCC1C(C)=NN=C(c2ccc(OC)c(OC)c2)c2cc(OC)c(OC)cc21 (stereo not drawn) | inactive | –
13 | CNC(=O)Oc1ccccc1C1OCCO1 | inactive | –
14 | CC(Cl)C(C)Cl (stereo not drawn) | inactive | –
15 | CCCCc1c(C)nc(NCC)nc1OS(=O)(=O)N(C)C | inactive | –
16 | NNC(=O)c1cccnc1 | inactive | –
17 | NC(=O)C(Cl)Cl | inactive | –
18 | N#CCCC#N | inactive | –

Row | SMILES | outcome | AC50
19 | C=CCN1C[C@H](C)N([C@H](c2ccc(C(=O)N(CC)CC)cc2)c2cccc(OC)c2)C[C@H]1C | inactive | –
20 | c1ccc2c(c1)CCNC2 | inactive | –
21 | Clc1ccc(C2(Cn3cncn3)OCCO2)c(Cl)c1 | inactive | –
22 | COP(=S)(OC)Oc1ccc(S(N)(=O)=O)cc1 | inactive | –
23 | CN(C)CCc1c[nH]c2cccc(OP(=O)(O)O)c12 | inactive | –
24 | COc1c(C(C)(C)C)cc([N+](=O)[O-])c(C)c1[N+](=O)[O-] | inactive | –
25 | CN[C@@H](C)Cc1ccccc1 | inactive | –
26 | CNNC | inactive | –
27 | CN1C(=O)CC(=O)N(c2ccccc2)c2cc(Cl)ccc21 | inactive | –
28 | COC1=CC(=O)O[C@@H](/C=C/c2ccccc2)C1 | inactive | –
29 | O=S(=O)(Cl)Cl | inactive | –
30 | CC(C)=CCOc1c2occc2cc2ccc(=O)oc12 | inactive | –
31 | c1ccc2c(c1)Sc1ccccc1N2C[C@@H]1CN2CCC1CC2 | inactive | –
32 | CCCCCN(C)CCC(O)(P(=O)(O)O)P(=O)(O)O | inactive | –
33 | COC(=O)C1(O)c2ccccc2-c2ccccc21 | inactive | –
34 | N[C@@H](Cc1ccc(Oc2cc(I)c(O)c(I)c2)c(I)c1)C(=O)O | inactive | –
35 | Clc1cc(Cl)c(-c2cc(Cl)c(Cl)cc2Cl)cc1Cl | inactive | –
36 | CCS(=O)(=O)CCSP(=O)(OC)OC | inactive | –

system: not listed separately; experiment: TOX21_p53_BLA_p3_viability: Viability Assessment in the Tox21 HCT-116 p53 Agonism Beta-lactamase Assay, Phase 3 (AID 2283593);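 also: cells exposed to compound for 16 h before reading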
In short: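 Cellular ATP was quantified by CellTiter-Glo luminescence, read after 30 min at room temperature. Beforehand, HCT116 cells (4000/well) received compound 5 h post-seeding, 217-fold diluted from DMSO, then incubated 16 h at 37C.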

Row | SMILES | outcome
37 | CN(C)c1ccc(N=Nc2ccccc2)cc1 | inactive
38 | N#CC(C#N)=Cc1ccc(O)c(O)c1 | inactive
39 | Cc1nnc(-c2ccccc2)c(=O)n1N | inactive
40 | CN(C)c1ccc(N)cc1 | inactive

molecular target: Cellular tumor antigen p53 (Homo sapiens) (UniProt P04637); experiment: TOX21_p53_BLA_p3_ratio: Tox21 HCT-116 p53 Agonism Beta-lactamase Assay, Ratio, Phase 3 (AID 2283596)
In short: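 Cells were seeded at 4000/well, rested 5 h at 37C, then dosed with DMSO compound solutions (217-fold dilution) for 16 h. CCF4-AM substrate was loaded for 2 h at room temperature, and the 460/530 nm emission ratio was fitted for gain of signal versus DMSO.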

Row | SMILES | outcome
41 | CN(C)c1ccc(N=Nc2ccccc2)cc1 | inactive
42 | N#CC(C#N)=Cc1ccc(O)c(O)c1 | inactive
43 | Cc1nnc(-c2ccccc2)c(=O)n1N | inactive
44 | CN(C)c1ccc(N)cc1 | inactive

system: not listed separately; experiment: TOX21_p53_BLA_p4_viability: Viability Assessment in the Tox21 HCT-116 p53 Agonism Beta-lactamase Assay, Phase 4 (AID 2283597);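 also: hits lower the luminescence signal meaning cytotoxicity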
In short: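 ATP content by CellTiter-Glo luminescence, 30 min RT, read after the beta-lactamase ratio step. Cells: HCT116, 4000/well, compound added after 5 h, exposure 16 h at 37C. Signal loss = reduced viability.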

Row | SMILES | outcome
45 | O=C(O)C(Cl)(Cl)Br | inactive
46 | CNC(=O)OCC[N+](C)(C)C | inactive
47 | CN(C)c1ccc(N=Nc2ccccc2)cc1 | inactive
48 | O=C1CN(O)C(c2ccccc2)=c2cc(Cl)ccc2=N1 | inactive
49 | N#CC(C#N)=Cc1ccc(O)c(O)c1 | inactive
50 | C[C@@H](Cc1ccccc1)N(C)C | inactive
51 | CC(Cl)C(C)Cl (stereo not drawn) | inactive
52 | NNC(=O)c1cccnc1 | inactive
53 | NC(=O)C(Cl)Cl | inactive
54 | N#CCCC#N | inactive
55 | C=CCN1C[C@H](C)N([C@H](c2ccc(C(=O)N(CC)CC)cc2)c2cccc(OC)c2)C[C@H]1C | inactive
56 | c1ccc2c(c1)CCNC2 | inactive
57 | COP(=S)(OC)Oc1ccc(S(N)(=O)=O)cc1 | inactive
58 | CN(C)c1ccc(N)cc1 | inactive
59 | CN[C@@H](C)Cc1ccccc1 | inactive
60 | CNNC | inactive
61 | COC1=CC(=O)O[C@@H](/C=C/c2ccccc2)C1 | inactive
62 | CC(C)=CCOc1c2occc2cc2ccc(=O)oc12 | inactive
63 | c1ccc2c(c1)Sc1ccccc1N2C[C@@H]1CN2CCC1CC2 | inactive
64 | CCCCCN(C)CCC(O)(P(=O)(O)O)P(=O)(O)O | inactive

molecular target: Cellular tumor antigen p53 (Homo sapiens) (UniProt P04637); experiment: TOX21_p53_BLA_p5_ratio: Tox21 HCT-116 p53 Agonism Beta-lactamase Assay, Ratio, Phase 5 (AID 2283599)
In short: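 Beta-lactamase reporter ratio (blue 460 nm over green 530 nm, 405 nm excitation) after 2 h CCF4-AM loading, in HCT-116 cells exposed 16 h at 37 C to compounds pinned at 217-fold dilution. Increases relative to DMSO baseline scored.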

Row | SMILES | outcome
65 | O=C(O)C(Cl)(Cl)Br | inactive
66 | COc1ccccc1N1CCNCC1 | inactive
67 | Cc1ccc(N)cc1C | inactive
68 | ClCC(Cl)(Cl)Cl | inactive
69 | CN(C)CCc1ccc(O)cc1 | inactive
70 | CCCCCCCCn1cc[n+](C)c1 | inactive
71 | N#CC(C#N)=Cc1ccc(O)c(O)c1 | inactive
72 | C[C@@H](Cc1ccccc1)N(C)C | inactive
73 | CCC1C(C)=NN=C(c2ccc(OC)c(OC)c2)c2cc(OC)c(OC)cc21 (stereo not drawn) | inactive
74 | CNC(=O)Oc1ccccc1C1OCCO1 | inactive
75 | CC(Cl)C(C)Cl (stereo not drawn) | inactive
76 | CCCCc1c(C)nc(NCC)nc1OS(=O)(=O)N(C)C | inactive
77 | NNC(=O)c1cccnc1 | inactive
78 | NC(=O)C(Cl)Cl | inactive
79 | N#CCCC#N | inactive
80 | C=CCN1C[C@H](C)N([C@H](c2ccc(C(=O)N(CC)CC)cc2)c2cccc(OC)c2)C[C@H]1C | inactive
81 | Clc1ccc(C2(Cn3cncn3)OCCO2)c(Cl)c1 | inactive
82 | COP(=S)(OC)Oc1ccc(S(N)(=O)=O)cc1 | inactive
83 | CN(C)c1ccc(N)cc1 | inactive
84 | CN(C)CCc1c[nH]c2cccc(OP(=O)(O)O)c12 | inactive
85 | CNNC | inactive
86 | CN1C(=O)CC(=O)N(c2ccccc2)c2cc(Cl)ccc21 | inactive
87 | O=S(=O)(Cl)Cl | inactive
88 | CC(C)=CCOc1c2occc2cc2ccc(=O)oc12 | inactive
89 | c1ccc2c(c1)Sc1ccccc1N2C[C@@H]1CN2CCC1CC2 | inactive
90 | CCCCCN(C)CCC(O)(P(=O)(O)O)P(=O)(O)O | inactive
91 | COC(=O)C1(O)c2ccccc2-c2ccccc21 | inactive
92 | N[C@@H](Cc1ccc(Oc2cc(I)c(O)c(I)c2)c(I)c1)C(=O)O | inactive
93 | Clc1cc(Cl)c(-c2cc(Cl)c(Cl)cc2Cl)cc1Cl | inactive
